For some of these results: Potency and affinity values are given separately. Calls of active or inactive are those of the source.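 The calls were made as follows, unless noted: active = membrane potential signal rise above negative control mean plus 3 SD in both duplicates, also active in the earlier TRPC4 screen; inactive = the rest.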
Tests used:
[1] = tested on: TRPC4 beta (transient receptor potential cation channel C4), mouse; assay: TRPC4 cation channel opening, retest – cell-based, Fluo4 calcium, HEK293 TRPC4beta/mu-opioid, duplicates, 10 µM, confirmation (AID 2426;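 active = fluorescence ratio normalized to control raised more than 50% in primary screen plus both repeat runs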;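 as to activation: percent rise of integrated ratio over buffer wells lacking compound which define 0%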); details: Fluo4 calcium fluorescence, at 10 µM; stronger effect = higher value
[2] = tested on: transient receptor potential cation channel C4 beta (TRPC4), mouse; assay: TRPC4 cation channel opening, second retest – cell-based, second round, Fluo4, HEK293 TRPC4beta/mu-opioid, 1 µM, confirmation (AID 2461;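 active = primary screen active and over 50% activation in each of two duplicate runs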;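 as to activation: 0% = wells without test compound as baseline of integrated fluorescence ratio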); details: Fluo4 calcium fluorescence, at 1 µM; stronger effect = higher value
[3] = tested on: TRPC4 (transient receptor potential cation channel C4 beta), mouse; assay: potentiation of DAMGO EC20 TRPC4 response – cell-based, second round, Fluo-4, HEK293 TRPC4beta/mu-opioid, 1 µM, confirmation (AID 2554;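 active = primary screen hit whose fluorescence ratio, in both repeats, exceeds the weak agonist control mean by 3 SD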); details: DAMGO EC20, Fluo-4 calcium flux, at 1 µM; stronger effect = higher value
[4] = tested on: TRPC4 beta (transient receptor potential cation channel C4), mouse; assay: potentiation of DAMGO EC20 TRPC4 response – cell-based, Fluo-4, HEK293 TRPC4beta/mu-opioid, confirmation (AID 2555;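 active = primary screen hit whose calcium fluorescence ratio, in both repeats, exceeds the weak agonist control mean by 3 SD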); details: DAMGO EC20, Fluo-4 calcium flux, at 10 µM; stronger effect = higher value
[5] = target: Short transient receptor potential channel 4 (Mus musculus) (UniProt Q9QUQ5); assay: blockers of DAMGO-evoked TRPC4 calcium flux – cell-based, Fluo4, HEK293 TRPC4beta/mu-opioid, confirmation (AID 2636;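 active = calcium signal cut by more than 3 SD below the full-agonist control yet still positive, in both repeats and the earlier primary screen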); details: at 10 µM; stronger effect = higher value
Sequence of Short transient receptor potential channel 4 (Mus musculus) (Q9QUQ5 whole entry, looked up): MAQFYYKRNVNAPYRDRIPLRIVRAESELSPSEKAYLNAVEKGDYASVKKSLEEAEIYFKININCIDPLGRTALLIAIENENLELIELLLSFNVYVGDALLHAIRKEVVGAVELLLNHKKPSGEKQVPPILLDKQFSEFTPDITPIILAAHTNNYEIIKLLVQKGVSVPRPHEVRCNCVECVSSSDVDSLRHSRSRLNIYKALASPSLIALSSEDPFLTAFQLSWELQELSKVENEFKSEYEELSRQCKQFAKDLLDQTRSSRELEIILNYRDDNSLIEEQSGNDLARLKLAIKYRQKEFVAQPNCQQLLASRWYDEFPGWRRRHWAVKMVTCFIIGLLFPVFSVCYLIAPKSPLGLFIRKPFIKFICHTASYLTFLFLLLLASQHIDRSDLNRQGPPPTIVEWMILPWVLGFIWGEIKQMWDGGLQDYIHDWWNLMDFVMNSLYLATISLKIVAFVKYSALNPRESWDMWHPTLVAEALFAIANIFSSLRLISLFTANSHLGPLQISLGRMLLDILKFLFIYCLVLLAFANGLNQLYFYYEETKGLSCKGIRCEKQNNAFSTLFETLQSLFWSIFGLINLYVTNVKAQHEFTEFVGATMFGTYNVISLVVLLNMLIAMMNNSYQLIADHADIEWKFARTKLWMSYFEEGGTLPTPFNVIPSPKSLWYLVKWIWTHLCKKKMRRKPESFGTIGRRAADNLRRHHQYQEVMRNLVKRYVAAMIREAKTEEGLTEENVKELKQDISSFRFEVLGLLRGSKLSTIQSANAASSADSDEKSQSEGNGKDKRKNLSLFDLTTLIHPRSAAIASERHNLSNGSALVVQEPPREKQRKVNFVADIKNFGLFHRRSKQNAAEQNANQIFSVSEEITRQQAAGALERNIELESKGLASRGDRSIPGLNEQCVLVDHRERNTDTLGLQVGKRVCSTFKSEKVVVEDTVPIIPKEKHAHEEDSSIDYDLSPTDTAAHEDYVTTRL

[6] = target: Short transient receptor potential channel 4 (Mus musculus) (UniProt Q9QUQ5); assay: blockers of DAMGO-evoked TRPC4 calcium flux – cell-based, second round, Fluo4, HEK293 TRPC4beta/mu-opioid, 1 µM, confirmation (AID 2637;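 active = calcium signal ratio cut to more than 3 SD under the fully stimulated control mean yet still positive, in both repeats and the primary screen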;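 as to inhibition: percent of integrated ratio relative to wells lacking test compound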); details: at 1 µM; stronger effect = higher value
[7] = target: Short transient receptor potential channel 4 (Mus musculus) (UniProt Q9QUQ5); assay: potentiation of DAMGO-evoked TRPC4 calcium signal – cell-based, HEK293 TRPC4/mu-opioid, Fluo-4 calcium, EC20 DAMGO, dose response (AID 434941;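 active = earlier screen potentiator hit that boosts the TRPC4 ion channel at some dose, with a dose response; inactive = no potentiation, no dose response, or not a prior hit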;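 also: calcium entry triggered by an EC20 dose of DAMGO at the co-expressed mu-opioid receptor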)
[8] = target: Short transient receptor potential channel 4 (Mus musculus) (UniProt Q9QUQ5); assay: block of DAMGO-driven TRPC4 calcium entry – cell-based, HEK293 TRPC4/mu-opioid, Fluo-4 calcium, dose response (AID 434942;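 active = primary screen inhibitor hit that blocks the TRPC4 channel at some tested dose, yielding a dose curve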)
[9] = target: Short transient receptor potential channel 6 (Mus musculus) (UniProt Q61143); assay: TRPC6 blockade by TRPC4 inhibitor hits – cell-based, HEK293, membrane potential dye, duplicate, selectivity assay for TRPC4 inhibitor project, confirmation (AID 434948;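 active = active in primary screen and both duplicates, each dropping signal beyond three positive-control SD with fluorescence still positive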); details: HEK293 TRPC6, membrane potential dye fluorescence, at 10 µM, stimulated with maximal-effect acetylcholine; stronger effect = higher value
Sequence of Short transient receptor potential channel 6 (Mus musculus) (Q61143 whole entry, looked up): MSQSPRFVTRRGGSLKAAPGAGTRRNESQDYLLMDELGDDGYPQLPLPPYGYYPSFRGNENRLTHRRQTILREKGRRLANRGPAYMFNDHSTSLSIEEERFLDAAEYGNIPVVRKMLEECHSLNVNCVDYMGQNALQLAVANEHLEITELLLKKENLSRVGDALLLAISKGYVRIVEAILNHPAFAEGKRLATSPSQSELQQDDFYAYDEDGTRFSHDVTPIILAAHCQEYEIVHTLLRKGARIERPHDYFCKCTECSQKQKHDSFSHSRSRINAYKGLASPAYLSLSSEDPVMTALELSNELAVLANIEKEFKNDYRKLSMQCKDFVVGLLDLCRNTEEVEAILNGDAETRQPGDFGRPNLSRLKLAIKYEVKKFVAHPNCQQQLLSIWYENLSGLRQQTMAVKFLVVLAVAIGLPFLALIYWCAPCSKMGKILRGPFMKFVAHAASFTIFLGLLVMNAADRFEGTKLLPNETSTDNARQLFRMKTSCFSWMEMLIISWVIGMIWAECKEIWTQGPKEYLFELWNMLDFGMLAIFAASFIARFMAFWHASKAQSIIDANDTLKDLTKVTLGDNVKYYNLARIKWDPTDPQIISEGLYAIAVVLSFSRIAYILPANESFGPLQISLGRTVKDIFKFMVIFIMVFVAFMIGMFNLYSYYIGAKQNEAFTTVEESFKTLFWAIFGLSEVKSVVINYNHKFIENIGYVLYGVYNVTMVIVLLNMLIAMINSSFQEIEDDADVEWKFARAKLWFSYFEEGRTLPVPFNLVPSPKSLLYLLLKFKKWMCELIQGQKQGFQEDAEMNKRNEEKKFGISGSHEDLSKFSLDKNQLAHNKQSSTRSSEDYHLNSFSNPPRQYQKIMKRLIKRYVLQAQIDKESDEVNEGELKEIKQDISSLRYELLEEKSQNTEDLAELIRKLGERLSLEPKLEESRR

[10] = target: Short transient receptor potential channel 6 (Mus musculus) (UniProt Q61143); assay: TRPC6 opening by TRPC4 activator hits – cell-based, HEK293, membrane potential dye, duplicate, selectivity assay for TRPC4 activator project, confirmation (AID 434950); details: HEK293 TRPC6, membrane potential fluorescence, at 10 µM; activation: stronger effect = higher value; outcome: activation;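 as to activation: 0% = buffer only wells and 100% = acetylcholine maximal-effect wells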
[11] = target: Short transient receptor potential channel 6 (Mus musculus) (UniProt Q61143); assay: positive modulators of mouse TRPC6 channel – HEK293 cells, membrane potential dye, duplicate, selectivity assay for TRPC4 potentiator project, confirmation (AID 434952;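 active = compound raising the membrane signal above positive-control mean plus 3 SD in both repeats, and a primary screen hit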); details: HEK293 TRPC6, membrane potential dye fluorescence, at 10 µM, maximal acetylcholine added after compound; stronger effect = higher value
[12] = target: Short transient receptor potential channel 4 (Mus musculus) (UniProt Q9QUQ5); assay: calcium flux activators in TRPC4/5HT1a cells, counter-screen for TRPC4 activator project, cell-based, second counter screen, HEK293 TRPC4/5HT1a, Fluo-4 (AID 434977;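 active = calcium signal rise above buffer-control mean plus 5 SD in both duplicates, and also a hit in the primary screen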;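 as to activation: plate controls were assay buffer for no effect and maximal serotonin response for full effect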); details: Fluo-4 calcium flux, at 10 µM; stronger effect = higher value
[13] = serotonin-gated TRPC4 signal block – cell-based, second counter screen, HEK293 TRPC4/5HT1a, Fluo-4, counter-screen for TRPC4 inhibitor project, confirmation (AID 434978;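 active = primary screen active whose calcium signal fell more than 3 SD beyond the full-serotonin control mean in both duplicate plates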;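 as to outcome: serotonin given first at submaximal then at maximal dose after compound preincubation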); details: Fluo-4 calcium flux, at 10 µM, serotonin added to trigger calcium flux; stronger effect = higher value
[14] = tested on: TRPC4 (mouse), co-expressed with 5HT1a in HEK293; assay: enhancement of serotonin-evoked TRPC4 response – cell-based, second counter screen, HEK293 TRPC4/5HT1a, Fluo-4, counter-screen for TRPC4 potentiator project, confirmation (AID 434979;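 active = signal rise over 3 SD above mean of control wells given weak agonist, in both repeats and first screen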); details: Fluo-4 calcium flux, at 10 µM, serotonin added at its EC20 dose; stronger effect = higher value
[15] = nonspecific calcium rise without TRPC4 – cell-based, HEK293 mu-opioid receptor line, counter-screen for TRPC4 activator project, confirmation (AID 449723;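 active = hit in primary screen, with calcium signal over 5 SD above buffer well mean in both duplicates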;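 also: counter screen cells carry the mu-opioid receptor alone and lack TRPC4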); details: HEK293 mu-opioid cells, Fluo-4 calcium fluorescence, at 10 µM; stronger effect = higher value
[16] = nonspecific potentiation of DAMGO calcium response – cell-based, HEK293 mu-opioid receptor line, counter-screen for TRPC4 allosteric potentiator project, confirmation (AID 449724;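 active = calcium signal rise more than 3 SD above the low-dose agonist control mean, in both duplicate plates and the primary screen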); details: HEK293 mu-opioid receptor cells, Fluo-4 calcium flux, at 10 µM, compound added before EC20 DAMGO stimulus; stronger effect = higher value
[17] = nonspecific flux increase, KCNQ1-free cells – parental CHO cells, counter-screen for KCNQ1 potentiator project (AID 493006;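 active = duplicate-averaged activation above buffer control mean plus 5 SD of those controls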;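 as to activation: fluorescence ratio of max minus min over baseline after K+ and Tl+ depolarization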); details: parental CHO-K1 cells, FluxOR thallium flux, at 10 µM; stronger effect = higher value
[18] = target: Potassium voltage-gated channel subfamily KQT member 1 (Homo sapiens) (UniProt P51787); assay: enhancement of KCNQ1 channel thallium flux – FluxOR thallium flux, CHO cells, duplicates, confirmation (AID 493007;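 active = potentiation averaged over duplicate wells exceeding buffer-only control mean by more than 3 SD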;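 as to outcome: cells depolarized by a potassium plus thallium sulfate stimulus after compound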;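 as to potentiation: 0% = buffer-only wells and 100% = R-L3 activator control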); details: KCNQ1 cell line, FluxOR thallium flux fluorescence, at 10 µM; stronger effect = higher value, % of reference activator effect, buffer zero
Sequence of Potassium voltage-gated channel subfamily KQT member 1 (Homo sapiens) (P51787 whole entry, looked up): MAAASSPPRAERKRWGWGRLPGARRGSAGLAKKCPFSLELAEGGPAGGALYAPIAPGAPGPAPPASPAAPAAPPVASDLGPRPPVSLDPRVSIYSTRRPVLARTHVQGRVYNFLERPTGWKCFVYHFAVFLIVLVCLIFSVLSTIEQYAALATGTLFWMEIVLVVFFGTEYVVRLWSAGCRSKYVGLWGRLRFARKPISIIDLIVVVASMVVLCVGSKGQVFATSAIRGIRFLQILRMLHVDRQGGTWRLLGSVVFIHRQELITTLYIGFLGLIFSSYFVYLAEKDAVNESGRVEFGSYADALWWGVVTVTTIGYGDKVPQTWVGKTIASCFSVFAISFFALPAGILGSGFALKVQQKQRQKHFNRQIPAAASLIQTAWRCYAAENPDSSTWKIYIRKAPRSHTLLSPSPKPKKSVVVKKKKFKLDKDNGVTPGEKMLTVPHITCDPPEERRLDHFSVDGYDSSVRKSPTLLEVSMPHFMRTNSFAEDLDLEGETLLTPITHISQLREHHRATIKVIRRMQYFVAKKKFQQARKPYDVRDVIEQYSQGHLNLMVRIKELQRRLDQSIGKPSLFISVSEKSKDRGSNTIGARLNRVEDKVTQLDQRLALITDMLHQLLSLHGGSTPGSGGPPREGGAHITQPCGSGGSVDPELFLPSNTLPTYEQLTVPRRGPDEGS

[19] = target: Potassium voltage-gated channel subfamily KQT member 2 (Rattus norvegicus) (UniProt O88943); assay: KCNQ2 thallium flux enhancement – KCNQ2-CHO-K1 cells, selectivity assay for KCNQ1 potentiator project (AID 493009;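 active = mean duplicate potentiation above the buffer control mean plus 5 SD of buffer wells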;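 also: assay conditions were tuned for KCNQ1 rather than KCNQ2 modulators; signal is max minus min fluorescence divided by baseline after thallium stimulus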); details: FluxOR thallium flux fluorescence, at 10 µM; stronger effect = higher value, scaled: buffer 0, activator control 100
Sequence of Potassium voltage-gated channel subfamily KQT member 2 (Rattus norvegicus) (O88943 whole entry, looked up): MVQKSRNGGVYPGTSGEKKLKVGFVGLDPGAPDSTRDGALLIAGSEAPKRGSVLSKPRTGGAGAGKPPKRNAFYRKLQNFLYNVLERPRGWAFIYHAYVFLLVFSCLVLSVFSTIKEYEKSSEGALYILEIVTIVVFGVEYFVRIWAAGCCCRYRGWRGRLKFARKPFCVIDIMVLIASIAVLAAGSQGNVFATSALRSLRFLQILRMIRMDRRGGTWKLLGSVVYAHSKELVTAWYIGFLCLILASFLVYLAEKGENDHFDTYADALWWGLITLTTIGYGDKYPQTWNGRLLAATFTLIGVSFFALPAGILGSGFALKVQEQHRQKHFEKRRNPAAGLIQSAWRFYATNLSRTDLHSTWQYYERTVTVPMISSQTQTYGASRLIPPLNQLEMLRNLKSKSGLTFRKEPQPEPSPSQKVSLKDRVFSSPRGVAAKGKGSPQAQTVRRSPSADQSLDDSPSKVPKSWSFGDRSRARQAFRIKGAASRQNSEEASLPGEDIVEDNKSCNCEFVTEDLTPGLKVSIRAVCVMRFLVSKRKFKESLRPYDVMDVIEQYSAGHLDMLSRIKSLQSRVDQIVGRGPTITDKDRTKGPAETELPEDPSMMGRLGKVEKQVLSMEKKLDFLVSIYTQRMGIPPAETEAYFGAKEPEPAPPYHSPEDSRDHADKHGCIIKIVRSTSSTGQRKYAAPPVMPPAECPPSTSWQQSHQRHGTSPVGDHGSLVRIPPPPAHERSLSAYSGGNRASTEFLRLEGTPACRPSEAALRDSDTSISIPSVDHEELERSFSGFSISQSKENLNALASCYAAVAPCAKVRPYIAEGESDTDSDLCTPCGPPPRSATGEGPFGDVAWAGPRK

[20] = target: Potassium voltage-gated channel subfamily KQT member 1 (Homo sapiens) (UniProt P51787); assay: KCNQ1 activators by electrophysiology – IonWorks patch clamp, KCNQ1-CHO cells, orthogonal assay for KCNQ1 potentiator project, confirmation (AID 493184;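 active = current rise at least 3 SD above the untreated control mean in each of two repeat wells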;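 as to current potentiation: percent change of the same well's current before compound addition so 0% = no change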); details: automated patch clamp current, at 10 µM; stronger effect = higher value

CC(C)(C)C(=O)NC(=S)NNC(=O)C(c1ccccc1)c1ccccc1
inactive: outcome [2] | outcome [3] | outcome [4] | outcome [5] | outcome [6] | outcome [7] | outcome [8] | outcome [9] | outcome [11] | outcome [13] | outcome [14] | outcome [16] | outcome [17] | outcome [19] | outcome [20]
active: activation [1] 286% | activation [10] 46% | activation [12] 158% | activation [15] 119% | potentiation [18] 22%

CC(C)(C)C(=O)NC(=S)NNC(=O)c1ccc(-c2ccccc2)cc1
active: activation [1] 257% | activation [2] 60% | activation [10] 35.5% | activation [12] 147% | activation [15] 83.6% | activation [17] 308% | potentiation [18] 163% | potentiation [19] 430%
inactive: outcome [3] | outcome [4] | outcome [5] | outcome [6] | outcome [7] | outcome [8] | outcome [9] | outcome [11] | outcome [13] | outcome [14] | outcome [16] | outcome [20]

Cc1onc(-c2ccccc2)c1C(=O)NNC(=S)NC(=O)c1ccc(F)cc1
inactive: outcome [2] | outcome [3] | outcome [4] | outcome [5] | outcome [6] | outcome [7] | outcome [8] | outcome [9] | outcome [11] | outcome [13] | outcome [14] | outcome [16] | outcome [17] | outcome [18] | outcome [19]
active: activation [1] 201% | activation [10] 27.5% | activation [12] 110% | activation [15] 58.7% | current potentiation [20] 16.2%

CC(Oc1ccc(Cl)cc1)C(=O)NNC(=S)NC(=O)c1ccco1 (stereo not given)
active: activation [1] 192% | activation [12] 104% | activation [15] 29.1% | potentiation [18] 50% | potentiation [19] 170%
inactive: outcome [2] | outcome [3] | outcome [4] | outcome [5] | outcome [6] | outcome [7] | outcome [8] | outcome [9] | outcome [10] | outcome [11] | outcome [13] | outcome [14] | outcome [16] | outcome [17] | outcome [20]

Cc1onc(-c2ccccc2)c1C(=O)NNC(=S)NC(=O)c1ccc(Br)cc1
active: activation [1] 263% | activation [12] 190% | activation [15] 70.7%
inactive: outcome [2] | outcome [3] | outcome [4] | outcome [5] | outcome [6] | outcome [7] | outcome [8] | outcome [9] | outcome [10] | outcome [11] | outcome [13] | outcome [14] | outcome [16] | outcome [17] | outcome [18] | outcome [19] | outcome [20]

COc1ccc(C(CNC(=O)c2cccc3cccnc23)N(C)C)cc1 (stereo not given)
inactive: outcome [2] | outcome [3] | outcome [4] | outcome [5] | outcome [7] | outcome [9] | outcome [11] | outcome [12] | outcome [13] | outcome [14] | outcome [15] | outcome [16]
active: activation [1] 132% | inhibition [6] 80% | activation [10] 33%

O=C(NCc1ccccc1)C1=C[C@H](c2ccc3c(c2)OCO3)C[C@H](OCc2ccc(CO)cc2)O1
active: activation [1] 142% | activation [12] 115% | inhibition [13] 18.1%
inactive: outcome [2] | outcome [3] | outcome [4] | outcome [5] | outcome [6] | outcome [7] | outcome [9] | outcome [10] | outcome [11] | outcome [14] | outcome [15] | outcome [16]

COc1ccccc1NS(=O)(=O)c1cccc(C(=O)NC2CCN(Cc3ccccc3)CC2)c1
active: activation [1] 90% | inhibition [6] 72% | activation [10] 38.5%
inactive: outcome [2] | outcome [3] | outcome [4] | outcome [5] | outcome [7] | outcome [9] | outcome [11] | outcome [12] | outcome [13] | outcome [14] | outcome [15] | outcome [16]

CN(C)C(CNC(=O)C1CCN(S(=O)(=O)c2cccc(C(F)(F)F)c2)CC1)c1ccccc1 (stereo not given)
inactive: outcome [1] | outcome [2] | outcome [3] | outcome [4] | outcome [5] | outcome [7] | outcome [9] | outcome [10] | outcome [11] | outcome [12] | outcome [13] | outcome [14] | outcome [15] | outcome [16]
active: inhibition [6] 85%
